From PubChem
FPRL1 ligand: ligands of human FPRL1, also counter-screen for FPR ligands. P25090. FPRL1-expressing cells, fluorescent ligand binding inhibition, flow cytometry. inhibition, % (no concentration beside the values). 24,000 tested, 0.3% active. AID 441
QS inhibitor: blocks AIP-induced quorum sensing reporter in S. aureus; S. aureus RN6390 RNAIII-GFP reporter, flow cytometry 3 h; inhibition, % at 2 µM; 24,000 tested, 0.3% active;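 active means share of bacteria positive for the green fluorescent reporter and its mean brightness both inhibited by 50% or more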
LNCaP diff act: promotes differentiation of LNCaP prostate cells; 24,000 tested, 0.56% active; side scatter shift, % at 10 µM; flow cytometry side scatter, 4 d;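 active means side scatter shift above 30%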;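 further: androgen-responsive LNCaP prostate cancer cells in charcoal-stripped serum medium; higher shift means more granular cells and more differentiation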
FPR ligand: human FPR ligand, with FPRL1 counter-screen | inhibition, % (test concentration not listed) | AID 440 | P21462 | 24,000 tested, 0.74% active | FPR-expressing cells, fluorescent ligand binding, flow cytometry
Large screens that a line does not name were inactive. Compounds with a hit are over-represented: about 1.7% of the library has one in this group of screens. Unless noted, no stated cut-off is given here; in the data, active means inhibition above about 30%; inconclusive means no clear call, values can overlap the other calls; inactive means below that.

CCn1c(=O)cc(SCC(=O)NCCCN2CCN(c3ccccc3F)CC2)c2ccccc21	LNCaP diff act 49.0
N=c1c(C(=O)NCc2ccccc2)cc2c(=O)n3ccccc3nc2n1Cc1ccco1	none
COc1cccc(C(CC(=O)NCc2ccco2)NS(=O)(=O)c2ccc(C)cc2)c1OC (stereo not given)	none
O=C(Nc1ccc(Cl)c(C(F)(F)F)c1)C1CCCN(S(=O)(=O)c2cnc[nH]2)C1 (stereo not given)	none
CCOC(=O)c1nnn(-c2nonc2N)c1CSc1ccccn1	none
Cc1ccc2nc3c(cc(C(=O)NCc4ccccc4)c(=N)n3CCCn3ccnc3)c(=O)n2c1	LNCaP diff act 31.0
O=C(Cn1cnc2c(cnn2-c2ccc(F)cc2)c1=O)OCc1ccccc1	FPRL1 ligand 54.3, FPR ligand 39.5
CC1(C)CC(=O)c2cc(OCC(=O)NCCCN3CCN(c4ccccc4F)CC3)ccc2O1	LNCaP diff act 30.0
Cc1cccn2c(=O)c3cc(C(=O)NC(C)c4ccccc4)c(=N)n(CCCn4ccnc4)c3nc12 (stereo not given)	LNCaP diff act 37.0
CCOC(=O)Nc1ccc2c(c1)Sc1ccccc1N2C(=O)CCN1CCOCC1	none
CCOc1cc2[nH]c(=O)n(CC3CCC(C(=O)NC(C)CC)CC3)c(=O)c2cc1OCC (stereo not given)	none
COCCCn1c(=N)c(C(N)=S)cc2c(=O)n3cccc(C)c3nc21	none
COc1ccc2nc(NC(=O)C(NS(=O)(=O)c3cccc4nsnc34)C(C)C)sc2c1 (stereo not given)	none (no result: FPRL1 ligand, LNCaP diff act, FPR ligand)
CCOC(=O)C1CCCN(c2c(Nc3cccc(C)c3)c(=O)c2=O)C1 (stereo not given)	none
CCN1CCN(C(c2cccs2)C(C)NS(=O)(=O)c2ccc(Br)cc2)CC1 (stereo not given)	LNCaP diff act 32.0
Cc1ccc(S(=O)(=O)NC(C)C(c2cccs2)N2CCN(C)CC2)cc1 (stereo not given)	none
